# About 83,000 compounds went through this panel and 20% of them were active in at least one assay; those are over-represented in the sample as a whole.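 Cell lines were cultured in 96-well plates, exposed to a single compound concentration, and assessed for percent growth 48 hours later.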 A number with no mark means an inactive call. Activity calls are given as the source filed them. Rule for the calls: active = growth percent below 10; inactive = the rest.
# What was measured:
# Assay in all cases: NCI-60 one-dose screen, 48 h (100 = growth as untreated, 0 = no growth, -100 = all killed)
# Settings in all cases: 10 µM unless noted
# [1] = tested on: HCT-15 colon
# [2] = tested on: HT29 colon
# [3] = tested on: SNB-75 CNS
# [4] = tested on: SNB-19 CNS
# [5] = tested on: U251 CNS
# [6] = tested on: PC-3 prostate
# [7] = tested on: SK-MEL-5 melanoma
# [8] = tested on: UACC-62 melanoma
# [9] = tested on: LOX IMVI melanoma
# [10] = tested on: SK-MEL-28 melanoma
# [11] = tested on: SK-MEL-2 melanoma
# [12] = tested on: EKVX NSCLC
# [13] = tested on: SN12C renal
# [14] = tested on: UO-31 renal
# [15] = tested on: TK-10 renal
# [16] = tested on: ACHN renal
# [17] = tested on: CAKI-1 renal
# [18] = tested on: A498 renal
# [19] = tested on: CCRF-CEM leukemia
# [20] = tested on: MOLT-4 leukemia
Structure (SMILES),growth [1],growth [2],growth [3],growth [4],growth [5],growth [6],growth [7],growth [8],growth [9],growth [10],growth [11],growth [12],growth [13],growth [14],growth [15],growth [16],growth [17],growth [18] [%],growth [19],growth [20]
O=C1c2ccc3c4c5ccc(c24)C(=O)N1CCCOCCCCOCCCNCc1ccc(cc1)CNCCCOCCCCOCCCN(C3=O)C5=O,-41% (active),-18.7% (active),98.1%,-2.17% (active),-78.3% (active),6.2% (active),-99.9% (active),-90.3% (active),-87.8% (active),-24.1% (active),-35.8% (active),-63.1% (active),-82.9% (active),64.7%,21.6%,-65.7% (active),-1.05% (active),93.7,-0.763% (active),-12.3% (active)
COC(=O)Nc1nc2ccc(S(=O)c3ccccc3)cc2[nH]1 (stereo not given),45.6%,16.9%,73.2%,74.9%,60.2%,67.4%,42.5%,52.4%,64.8%,72.8%,48.1%,80%,82.2%,65%,92.9%,86.1%,63.2%,56.6,66.9%,70.5%
CC(C)=CCC[C@](C)(O)[C@H]1CC[C@]2(C)[C@@H]1CC[C@@H]1[C@@]3(C)C/C(=C/c4ccco4)C(=O)C(C)(C)[C@@H]3CC[C@]12C,110%,111%,92.7%,103%,101%,97.4%,102%,91.7%,101%,102%,109%,101%,97%,88.7%,103%,102%,90.7%,86.3,101%,104%
COc1ccc(C(=O)C/C(=C\c2ccc(Cl)cc2)C(=O)NCc2ccccc2)cc1,47%,82.1%,100%,85.5%,70.6%,56.4%,93.4%,67.3%,77.9%,91.2%,79.6%,95.6%,91.3%,76%,72.7%,92.7%,87.4%,88,73.5%,72.9%
CCOC(=O)C#Cc1c(C(=O)OCC)nnn1Cc1ccc([N+](=O)[O-])cc1,-20% (active),7.68% (active),65.3%,87.9%,96.5%,72.7%,93.2%,76%,-0.0172% (active),87%,109%,106%,58.6%,4.18% (active),-10.9% (active),-53.6% (active),-52% (active),107,-21.3% (active),14.9%
Cn1ccnc1C(=O)/C=C/c1ccc(C(=O)Nc2ccc(Cl)cc2)cc1,-13.2% (active),2.78% (active),-3.04% (active),-3% (active),-50.1% (active),-6.8% (active),32.3%,16.6%,-84.8% (active),62.4%,82.4%,8.52% (active),0.398% (active),-74.7% (active),16.9%,-39.9% (active),-2.07% (active),19.5,8.42% (active),5.13% (active)
COc1cc(C2c3cc(OC(C)=O)c(OC)cc3CC3C(=O)OCC32)ccc1OC(C)=O (stereo not given),104%,97.6%,94.5%,116%,92.6%,68.3%,109%,103%,103%,122%,132%,111%,93.2%,78.2%,122%,94.3%,97.1%,180,92.4%,112%
CCn1cc(C(=O)NNC(=S)Nc2ccc(C)cc2)c(=O)c2ccc(C)nc21,103%,97.5%,97.3%,102%,93.9%,90.2%,101%,91.3%,95.1%,105%,104%,101%,88.6%,78.9%,100%,95.5%,95.4%,76.4,90.7%,102%

# Source: PubChem BioAssay (NCI)
